Hit rate of the full screen: of about 48,000 compounds, about 13,000 (27%) showed an effect of 50% or more. This is one part of the list.

For this assay, the system named is Wolbachia pipientis. Briefly: Anti-Wolbachia Cell-Based Screen. In kind it is functional. The settings on record: 5 µM. Details: scale not given: in the data most compounds retested in dose-response had high values.
For `COCC(=O)N1Cc2nccn2CC(Cn2ncccc2=O)C1` (stereo not drawn), the “Percent Effect” value worked out at 110.2%. Take `O=C1COc2ccc(S(=O)(=O)N3CCOCC3)c3c2N1CCC3`: the “Percent Effect” value is recorded as 16.87%. The result for `O=S1(=O)C[C@@H]2[C@H](C1)N(Cc1nc3ccccc3[nH]1)CCN2CC1CC1` reads 0.3251%. The result for `O=C(NCc1cccnc1)N1CCn2c(Cn3cccn3)cnc2C1` reads 2.46%; that for `CCN(CC)c1ccc(NS(=O)(=O)c2cnn(CC)c2)cn1`, -19.91%. The figure for `FC(F)(F)c1ccc(-c2noc3c2CN(CC2CCCO2)CC3)cc1` (stereo not drawn) is -4.107%; for `CCOCC1CN(CCOCc2ccccc2)Cc2c1cnn2C` (stereo not drawn) it is -3.92%. `O=C(c1cccc2c1OCO2)N1CCCCC1Cn1cccn1` (stereo not drawn): the “Percent Effect” value is -4.366%. The result for `COC1CCCN(Cc2nc(Cc3ccccc3F)no2)C1` (stereo not drawn) reads -1.199%; that for `COc1ccc(OC)c(CN2CCCCCC2c2cccs2)c1` (stereo not drawn), -3.603%. As for `Cc1nc(CN2CCC(CNC(=O)C3(C#N)CCCC3)CC2)oc1C`, the “Percent Effect” value was -2.689%. The figure for `O=C(c1ccsc1)N1CCc2nnc(COc3cncnc3)n2CC1` is -11%. The result for `CC(=O)NCCNc1nccc(CCC(F)(F)F)n1` reads -2.049%; that for `Cc1ccc(CN2CCC3(CCC(=O)N3CC(=O)N(C)C)CC2)s1.O=C(O)C(F)(F)F`, 113.5%.

On to `CN(C)CC1CN(Cc2c(Cl)ccc3cccnc23)CCO1` (stereo not drawn), for which the “Percent Effect” value is -12.27%.

As to `O=C(Cn1ccc2ccccc21)Nc1cc(N2CCOCC2)ncn1`, the “Percent Effect” value is on record as -11.42%. The result for `O=S(=O)(C1CC1)N1Cc2nccn2CC(Cn2cncn2)C1` (stereo not drawn) reads 116.3%. The figure for `Cc1nn(C)c2c(N3CCN(C(=O)c4ccccc4)CC3)ncnc12` is 3.277%.

Take `Cc1cc(-c2ccc(=O)n(CCNC(=O)C3CC3)n2)c(C)o1`: the “Percent Effect” value was 72.81%.

For `COCC1CC2(CCN(C(C)=O)CC2)CN1Cc1csc(C)n1.O=C(O)C(F)(F)F` (stereo not drawn), the “Percent Effect” value stood at -9.248%. The figure for `COc1ccc(C(=O)N2CC(=O)N(Cc3cccs3)CC(O)C2)cc1` (stereo not drawn) is 106.6%. The figure for `CC(C)c1nc(CN(C)Cc2ncccc2C(=O)O)cs1` is -6.183%; for `COCCOc1ncccc1CNCc1c(C)nn(C)c1N(C)C` it is 5.631%.

For `CNC(=O)c1ccc(=O)n(Cc2csc(N(C)C(C)=O)n2)c1`, the “Percent Effect” value was 1.068%. Regarding `CCNC(=O)C1(Cc2cc(-c3ccccc3)no2)CCCN(C)C1` (stereo not drawn), the “Percent Effect” value stood at 76.81%. Turning to `CC(C)Oc1ccc(C(=O)Cn2cnnc2[S+](C)[O-])cc1` (stereo not drawn), the “Percent Effect” value is given as 6.636%. Consider `COc1ccnc(N2CCC3(CCCN(CC4CC4)C3=O)C2)n1` (stereo not drawn), for which the “Percent Effect” value turned out to be -5.296%. The figure for `CCCN1CC(NC(=O)Nc2nc(C)n(C(C)C)n2)CC1=O` (stereo not drawn) is -10.65%; for `Cc1nnc(N2C[C@H](OCc3cccnc3)[C@H]3OCCC[C@H]32)s1.O=C(O)C(F)(F)F.O=C(O)C(F)(F)F` it is -2.334%; for `Cc1csc(CNC(=O)N2CCCC(c3nncn3C)C2)n1` (stereo not drawn) it is 102.5%. Take `CCn1ccnc1CN1CCCN(C(=O)Cn2nc(C)cc2C)CC1`: the “Percent Effect” value is listed as -3.678%. The result for `Cc1ccc(C)c(CS(=O)(=O)CC(=O)NCCCOC(C)C)c1` reads 103.7%. Take `CN(C)c1ccc(-c2cc(C(=O)O)cc(S(=O)(=O)NC3CC3)c2)cc1`: the “Percent Effect” value is recorded as -6.079%. The figure for `Cc1nnc(CNC(C)c2cc(C)c(F)c(C)c2)s1` (stereo not drawn) is 61.57%; for `CC(=O)N(Cc1ncc(C(C)C)o1)C1CCN(Cc2nccn2C)C1` (stereo not drawn) it is -4.268%.

As to `CC(C)Oc1ccc(CN2CCC(Cc3nnc(CO)n3C)CC2)cc1`, the “Percent Effect” value is recorded as -3.16%. The figure for `CCOc1ccc(S(=O)(=O)NCCc2ccc(N(C)C)cc2)cc1C` is 13.74%; for `CCn1ncc2c1C(COC)CN(c1ncc(F)cn1)C2.O=C(O)C(F)(F)F.O=C(O)C(F)(F)F` (stereo not drawn) it is 103.8%. With `O=C(COCC1CC1)N1CCCC1c1nc(-c2ccccc2F)c[nH]1` (stereo not drawn), the “Percent Effect” value is given as 4.201%. The result for `O=C(NCc1ccccc1)N1CCn2c(Cn3cccn3)cnc2C1` reads -1.854%. `CC(NC(=O)c1sccc1C1CC1)c1ccc2c(c1)CC(=O)N2` (stereo not drawn): the “Percent Effect” value was -4.532%. The figure for `O=C(CCc1ccco1)N1CCCN(Cc2cscn2)CC1` is 110.3%. The result for `CN1CCCC(c2cccc(Cc3ccccc3Cl)n2)C1` (stereo not drawn) reads -5.601%; that for `Cc1ncsc1-c1ccn(CC(=O)Nc2cnn(C)n2)n1`, -5.489%. The result for `COC1CCN(C(=O)c2ccc3ncsc3c2)CC1` reads 13.06%. On to `CSCC[C@@H](CO)Nc1ccc(-c2nc(-c3ccccc3F)no2)cn1`, for which the “Percent Effect” value is reported as -8.084%. The figure for `CSc1ccc(CNC(=O)C2CC(=O)N(C(C)(C)C)C2)cc1` (stereo not drawn) is 13.09%; for `CCOCc1cncc2c1CCN(S(=O)(=O)c1cccc(C)c1)C2` it is 11.95%. The result for `CC[C@H](C)[C@H](N)C(=O)Nc1nc(-c2cnc(N3CCOCC3)nc2)cs1` reads 101.5%; that for `O=C(NCCOc1ccc(Cl)cc1)N1CCS(=O)(=O)CC1`, 9.107%; that for `Cc1cc(CN2CC3(CCN(C(=O)C4CC4)CC3)CC2C(=O)O)oc1C` (stereo not drawn), -14.13%. With `COCC(=O)N1CCN(C(=O)Cc2cccs2)[C@H]2CS(=O)(=O)C[C@H]21`, the “Percent Effect” value stood at 102.4%. The result for `CC(C)(C)NC(=O)CN1CCCN(Cc2cc(C#N)ccc2F)CC1` reads -2.969%.
